Source: PubChem BioAssay AID1376 (SRMLSC, 2008)
Among all 220,000 compounds or so, about 530 (0.24%) were called active. Rule as the data show it: active = inhibition above about 13%; inconclusive = no clear call, values can overlap the other calls; inactive = below that. Many of the other results were omitted from the sample, so actives are more common in it than they were. Potency and affinity values are given separately.

Target: Bifunctional protein GlmU (Mycobacterium tuberculosis (strain ATCC 25618 / H37Rv)) (UniProt P9WMN3)
Sequence (P9WMN3 whole entry, looked up): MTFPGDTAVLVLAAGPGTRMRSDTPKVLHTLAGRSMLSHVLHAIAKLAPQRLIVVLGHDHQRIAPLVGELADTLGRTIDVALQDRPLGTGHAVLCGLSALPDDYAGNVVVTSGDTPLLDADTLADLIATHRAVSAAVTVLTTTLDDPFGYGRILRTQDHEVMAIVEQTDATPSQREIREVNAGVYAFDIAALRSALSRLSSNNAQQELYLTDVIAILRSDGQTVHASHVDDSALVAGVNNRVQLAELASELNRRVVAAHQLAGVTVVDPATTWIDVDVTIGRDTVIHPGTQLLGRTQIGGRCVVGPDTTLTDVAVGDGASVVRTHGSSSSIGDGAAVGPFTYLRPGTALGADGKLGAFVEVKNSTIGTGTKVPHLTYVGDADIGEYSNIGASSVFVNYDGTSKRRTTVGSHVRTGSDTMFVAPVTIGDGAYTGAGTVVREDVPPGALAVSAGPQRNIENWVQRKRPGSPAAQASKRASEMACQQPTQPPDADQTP
Assay: inhibition of mycobacterial GlmU enzyme – biochemical, glucosamine-1-phosphate acetyltransferase (AID 1376);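 also: 0% = complete reaction with vehicle and 100% = reaction without substrate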
Settings: M. tuberculosis GlmU acetyltransferase enzyme assay; active compounds read high;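 tested at 30 µM in the primary screen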

Structure (SMILES)	inhibition
Cn1c(CSCCOc2ccccc2)n[nH]c1=S	-1.84% (inactive)
COc1ccc(C(=O)Nc2cccc(OC)c2)cc1	6.57% (inactive)
COc1cc(NC(=O)CCCSc2nc(-c3ccco3)cc(C(F)(F)F)n2)cc(OC)c1OC	-3.07% (inactive)
COCCCN1C(=O)CS/C1=N\S(=O)(=O)c1ccccc1	5.52% (inactive)
COc1ccc(/C=C/C(=O)Nc2cc(C(F)(F)F)ccc2Cl)cc1OC	-4.68% (inactive)
O=C(O)/C=C/c1ccc(O)c(O)c1	5.24% (inactive)
Nc1c(C(=O)NCC2CCCO2)sc2nc3c(c(-c4ccco4)c12)CC/C3=C\c1ccco1 (configuration not stated)	12.4% (inactive)
COC(=O)c1cc(OC)cc(O)c1C(=O)c1c(O)cc(C)cc1O	1.11% (inactive)
CCOc1ccccc1NC1=C(Cl)C(=O)N(c2ccc(OC)cc2)C1=O	-5.57% (inactive)
COCc1cc(C)nc(SCC(=O)Nc2ccccc2C)c1C#N	2.63% (inactive)
Cc1c(C)n(C(=O)CSc2ncn[nH]2)c2ccccc12	1.07% (inactive)
COC(=O)CCN(C(=O)c1cc([N+](=O)[O-])cc([N+](=O)[O-])c1)c1ccccn1	9.11% (inactive)
O=C(NCc1ccncc1)C(=O)C1C(=O)Nc2ccccc21 (configuration not stated)	-1.35% (inactive)
CCOC(=O)C1=C(C)N(c2ccccc2)C(=O)C1	3.44% (inactive)
O=c1/c(=C\c2cc([N+](=O)[O-])cc([N+](=O)[O-])c2O)sc2nc3ccccc3n12	33.8% (active)
CC(C)CCN(CCC(C)C)C(=O)Cc1c(O)c2ccccc2[nH]c1=O	-2.47% (inactive)
CC(CCc1ccccc1)NC(=O)C1CCCN(c2nnc(-n3cccc3)s2)C1 (configuration not stated)	7.96% (inactive)
CC(C)(C)C1CCC(=NNC(=O)c2cc3c(s2)CCCC3)CC1 (configuration not stated)	-4.64% (inactive)
CC(C)(C)C1CCC(=NNC(=O)CC(=O)NCc2ccccc2)CC1 (configuration not stated)	0.32% (inactive)
Cc1cc(Cl)c(OCCN2C(=O)NC(C)(C)C2=O)c(Br)c1	-1.37% (inactive)
CS(=O)(=O)N(CC(=O)Nc1ccc(F)cc1F)c1cccc([N+](=O)[O-])c1	14.6% (active)
Cc1sc2nc(SCc3nnc(-c4cccs4)o3)n(C3CCCC3)c(=O)c2c1C	-5.93% (inactive)
Cc1csc(SCC(=O)N(C)CC(=O)Nc2ccc(F)cc2)n1	-5.2% (inactive)

Structure (SMILES)	inhibition
O=C(Nc1cccc(Cl)c1)Nc1ccccc1C(=O)O	2.52% (inactive)
O=C(CN1C(=O)CCC1=O)NNc1ccc2ccccc2c1	-8.95% (inactive)
COc1ccc(CN2CCn3ncc(C(=O)Nc4cc(C)cc(C)c4)c3C2=O)cc1	-5.28% (inactive)
CCCCN(CC)CCNC(=O)CN(C)S(=O)(=O)c1ccc2c(c1)c(=O)n(C)c(=O)n2C	20.9% (active)
Cc1ccc(/C=N/NC(=O)C(C)Oc2ccccc2[N+](=O)[O-])s1 (configuration not stated)	-0.21% (inactive)
CC(C)(Cc1ccc(O)cc1)NC(=O)CC(=O)N/N=C/c1ccc([N+](=O)[O-])cc1	-2.21% (inactive)
Cc1ccc(CCNC(=O)CN(C)S(=O)(=O)c2ccc3c(c2)c(=O)n(C)c(=O)n3C)cc1	2.34% (inactive)
O=c1c(C(c2c(O)nc3n(c2=O)CCS3)c2cccc3ccccc23)c(O)nc2n1CCS2	15.3% (active)
COc1cc(/C=N/N2C(=O)CSC2=S)ccc1O	-0.65% (inactive)
Cc1cc(C)c2c(=O)n(CC(=O)Nc3cccc(Cl)c3C)sc2n1	3.9% (inactive)
Cc1ccc2c(c1)sc1nc(=O)n(-c3cccc(Cl)c3)c(=O)n12	38.6% (active)
Oc1ccc(N=Nc2c(O)ccc3ccccc23)cc1	0.98% (inactive)
CCn1c(CSc2nc3ccccc3s2)nnc1SCC(N)=O	1.32% (inactive)
CSc1nccc(-c2c(-c3ccc(Cl)cc3)noc2C)n1	2.51% (inactive)
O=C(NNS(=O)(=O)c1ccc(Cl)cc1)c1sccc1-n1cccc1	-3.47% (inactive)
COc1ccc(-c2ccc(-c3noc(-c4cccc(OC)c4)n3)c(OC)n2)cc1	14% (active)
COc1ccc2c(c1)CCc1c(C(=O)N3CCOCC3)noc1-2	13.8% (active)
Cc1ccc2c(c1)C1C=CCC1C(C(=O)O)N2 (configuration not stated)	28% (active)
Fc1ccc(OCc2nn3cnnc3s2)cc1	18.4% (active)
CC1=C(C/C(C)=C/c2ccccc2)/C(=C/CO)[C@H](O)[C@](C)(O)C12CC2	13.9% (active)
O=C(/C=C/c1ccco1)Nc1ccc(Oc2ccc(Cl)cc2)cc1	2.3% (inactive)
CCc1ccccc1NC(=O)c1ccc(CN2CCC(Cc3ccccc3)CC2)cc1	3.49% (inactive)
Cc1ccc(NC(=O)NCc2c(C)nn(C)c2C)cc1Cl	2.69% (inactive)

Structure (SMILES)	inhibition
NC(=O)c1ccc(-n2nnnc2Oc2ccc(Br)cc2)cc1	-0.77% (inactive)
COc1ccc(C(=O)NC(=S)Nc2ccc(N3CCCC3)cc2)cc1	-3.46% (inactive)
CCC(C)(C)n1nnnc1CN1CCC(n2c(C)nc3cc(C(F)(F)F)ccc32)CC1	2.13% (inactive)
CC1=NN(c2ccccc2)C(=O)/C1=C/c1c(O)n(-c2ccc(F)cc2)[nH]c1=O	7.97% (inactive)
Cc1ccc(NC(=O)CN2C(=O)S/C(=C\c3ccc(-c4cccc(C(=O)O)c4C)o3)C2=O)cc1C	15.4% (active)
COC(=O)C(O)(NC(=O)OCc1ccccc1)C(F)(F)F (configuration not stated)	13.5% (active)
Cc1ccc2nc(C)cc(N/N=C/c3cccnc3)c2c1	-6% (inactive)
O=C(O)COc1c(Cl)cc(/C=C2\NC(=O)NC2=O)cc1Br	3.85% (inactive)
O=C1CC2(CCCCC2)Oc2ccc(Cl)cc21	-3.86% (inactive)
CCN(c1ccccc1)S(=O)(=O)c1ccc(OC)c(NC(=O)CN(C)C)c1	-3.46% (inactive)
COc1cc(NC(=O)c2cccc(COCC(F)(F)C(F)F)c2)cc(OC)c1OC	-1.01% (inactive)
O=S(=O)(c1ccc(-c2nc3ccccc3s2)cc1)N1CCCC1	2.5% (inactive)
Cc1ccc(C(c2c(O)nc3n(c2=O)CCS3)c2c(O)nc3n(c2=O)CCS3)cc1	-1.5% (inactive)
O=C(CCCN1C(=O)/C(=C/c2ccco2)SC1=S)Nc1cccc(C(=O)O)c1	8.84% (inactive)
Cc1c(Cl)cccc1NS(=O)(=O)c1ccc2c(c1)C1C=CCC1C(c1ccc(C(=O)O)cc1)N2 (configuration not stated)	23.6% (active)
COCCCNc1nc2nonc2nc1N1CCN(C2CCCC2)CC1	-4.2% (inactive)
CCOC(=O)C1=C(c2ccccc2)NC(SCC(=O)NC2CCCCC2)=C(C#N)C1c1ccco1 (configuration not stated)	2.37% (inactive)
CN(C)c1ncc(S(=O)(=O)c2ccccc2)c(-c2ccccc2Cl)n1	13.9% (active)
O=S1(=O)c2ccccc2N=NN1Cc1ccc(Cl)cc1	8.76% (inactive)
O=C(N/N=C/c1ccc(-c2cccc([N+](=O)[O-])c2)o1)c1ccccc1O	0.51% (inactive)
O=c1c2ccccc2nc(N2CCCC2)n1-c1ccc(Cl)cc1	3.51% (inactive)
